# In PubChem BioAssay (NCATS):
# Inconclusive results are not listed. Calls of active or inactive are those of the source. Unless noted, calls come from the whole dose curve; as a rule, active = well fitted cell-killing curve with a large enough effect; inconclusive = small, poorly fitted or top-dose-only effect, or effect the other way; inactive = no such curve, though single readings can be large or run the other way.
# Experiments:
# [1] = Quantitative High-Throughput drug screen in 47 multiple myeloma cell lines against the NCATS MIPE library collection: VP6_DJ cell viability assay (AID 1919867); note: nearly all actives have a fitted effect of over 40% in size
# Outline: (§1)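 ATP-based luminescence (CellTiter-Glo, 5 min RT incubation) quantified surviving cells following two days' treatment with MIPE 4.0 agents at 37 °C, 5% CO2.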
# [2] = Quantitative High-Throughput drug screen in 47 multiple myeloma cell lines against the NCATS MIPE library collection: UTMC2_PLB cell viability assay (AID 1919868); conditions: CellTiter-Glo ATP luminescence, 48 h; viability (% of DMSO control): at 45.8 µM (top of the series) unless noted; note: nearly all actives have a fitted effect of over 55% in size
# Outline: as §1
# [3] = Quantitative High-Throughput drug screen in 47 multiple myeloma cell lines against the NCATS MIPE library collection: PE2_PLB cell viability assay (AID 1919869); note: nearly all actives have a fitted effect of over 35% in size
# Outline: as §1
# [4] = Quantitative High-Throughput drug screen in 47 multiple myeloma cell lines against the NCATS MIPE library collection: PCM6_Riken cell viability assay (AID 1919870); note: nearly all actives have a fitted effect of over 30% in size
# Outline: as §1
# [5] = Quantitative High-Throughput drug screen in 47 multiple myeloma cell lines against the NCATS MIPE library collection: RPMI8226_ATCC cell viability assay (AID 1919871); note: nearly all actives have a fitted effect of over 30% in size
# Outline: as §1
# [6] = Quantitative High-Throughput drug screen in 47 multiple myeloma cell lines against the NCATS MIPE library collection: OPM2_DSMZ cell viability assay (AID 1919872); note: nearly all actives have a fitted effect of over 30% in size
# Outline: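 CellTiter-Glo ATP luminescence gave viability after 48 h compound treatment at 37C of 500 multiple myeloma cells per well. Normalisation used DMSO-only wells as 100% and media-only wells as 0% viability; primary qHTS of approved and investigational drugs.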
# [7] = Quantitative High-Throughput drug screen in 47 multiple myeloma cell lines against the NCATS MIPE library collection: KMS28BM_JCRB cell viability assay (AID 1919874); note: nearly all actives have a fitted effect of over 35% in size
# Outline: as §1
# [8] = qHTS drug screen for cell cycle checkpoint inhibitors in PARPi-resistant BRCA-mutant ovarian cancer cell lines. (AID 1963452; calls by dose curve); conditions: PEO1/OlaR viability, CellTiter-Glo luminescence, 96 h; for Z-AUC: stronger effect = lower value
# Outline: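 PEO1, PEO4 and PEO1/OlaR ovarian cancer cells, 600 per well, exposed 96 h at 37C to a dilution series. Viability read by CellTiter-Glo luminescence, normalized to DMSO and empty wells; activity summarized as Z-AUC.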
# [9] = qHTS for identification of novel therapeutic agents for treatment of microphthalmiaassociated transcription factor (MiT) renal cell carcinoma (RCC) (AID 1963991; calls by dose curve;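 for z-score: curves scaled with 100% = DMSO viability and 0% = empty wells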); conditions: CellTiter-Glo, 48 h; for Potency: active = Z-AUC below -0.8 in all three lines; for z-score: stronger effect = lower value
# Outline: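 UOK109/UOK124/UOK145 (TFE3 fusions, three partners); 500 cells/well; MIPE v4.0, 1912 cpds, 11 conc.; 48 h, 37 C; CellTiter-Glo, 15 min RT; lum. Norm.: DMSO 100%, empty 0%.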
# [10] = Quantitative High-Throughput drug screen in 47 multiple myeloma cell lines against the NCATS MIPE library collection: KMS11_JCRBsus cell viability assay (AID 1919873); note: nearly all actives have a fitted effect of over 50% in size
# Outline: as §1
# [11] = measured here: PEO1 parental Z-AUC
# [12] = TFE3-RCC UOK109 viability, measured here: UOK109 Z-AUC
# [13] = TFE3-RCC viability, measured here: UOK124 Z-AUC
# [14] = TFE3-RCC viability, measured here: UOK145 Z-AUC
# Potency is the fitted concentration of half-maximal effect.
SMILES,Potency [1],Potency [2],Potency [3],Potency [4],Potency [5],Potency [6],Potency [7],Z-AUC [8],"Z-AUC [8, 11]",Z-AUC ([8]; measured here: PEO4 Z-AUC),Potency ([9]; TFE3-RCC UOK109 viability),"z-score [9, 12]","z-score [9, 13]","z-score [9, 14]",Potency [10],viability (% of DMSO control) [2],Potency [8]
C=C1C(=CC=C2CCC[C@]3(C)[C@@H]([C@H](C)C=C[C@H](C)C(C)C)CC[C@@H]23)C[C@@H](O)C[C@@H]1O,0.132 µM (active),2.09 µM (active),16.6 µM (active),1.32 µM (active),14.8 µM (active),10.5 µM (active),0.209 µM (active),0.703 (inactive),0.5,0.821,0.418 µM (active),-1.36,-0.997,-1.08,,,
C[C@]1(CO)CN(c2cc(C(=O)Nc3ccc4c(c3)-c3c(c(C(N)=O)nn3-c3ccc(F)cc3)CC4)c(Cl)cn2)C[C@@]1(C)CO,16.6 µM (active),11.8 µM (active),11.8 µM (active),16.6 µM (active),2.96 µM (active),,,,,,,,,,3.72 µM (active),,
CN1CC[C@@H](c2c(O)cc(O)c3c(=O)cc(-c4ccccc4Cl)oc23)[C@@H](O)C1,0.0526 µM (active),0.0833 µM (active),0.0662 µM (active),0.0833 µM (active),0.235 µM (active),,0.0935 µM (active),-0.536 (inactive),-1.36,-1.16,0.118 µM (active),-2.54,-1.53,-2.13,,,
CN1CCN(c2ccc3nc(-c4c(N)c5c(F)cccc5[nH]c4=O)[nH]c3c2)CC1,2.35 µM (active),5.9 µM (active),5.26 µM (active),2.64 µM (active),29.6 µM (active),,14.8 µM (active),-0.169 (inactive),-0.682,-0.379,,,,,10.5 µM (active),,
CNc1nccc(-c2cccnc2Oc2cc(C(=O)Nc3cccc(C(F)(F)F)c3)ccc2C)n1,5.26 µM (active),14.8 µM (active),6.62 µM (active),4.18 µM (active),,,23.5 µM (active),0.523 (inactive),-0.637,0.0306,,,,,18.7 µM (active),,
CN(C)CCCN=c1c2ccccc2n(C)c2[nH]c(=O)n(C)c(=O)c12,14.8 µM (active),,16.6 µM (active),14.8 µM (active),,20.9 µM (active),16.6 µM (active),0.193 (inactive),1.79,1.54,,,,,,91.5% (active),
Cc1nc2ccc(CN(C)c3ccc(C(=O)N[C@@H](CCC(=O)O)C(=O)O)s3)cc2c(=O)[nH]1,inactive,1.66 µM (active),inactive,,inactive,,inactive,-1.54 (inactive),-1.34,-0.15,,,,,0.0093 µM (active),,
CC(NCc1ccc2c(c1)nc(NC(=O)c1ccc(-c3cn[nH]c3)s1)n2CC(C)(C)O)C(C)(C)C (centres undefined),0.187 µM (active),0.105 µM (active),0.296 µM (active),0.105 µM (active),,1.05 µM (active),0.332 µM (active),,,,0.935 µM (active),-1.95,-2.39,-1.22,0.209 µM (active),,
COc1cc(C)c(Sc2cnc(NC(=O)c3ccc(CNC(C)C(C)C)cc3)s2)cc1C(=O)N1CCN(C(C)=O)CC1 (centres undefined),7.43 µM (active),4.18 µM (active),13.2 µM (active),23.5 µM (active),,20.9 µM (active),13.2 µM (active),-0.385 (inactive),-0.662,-0.689,,,,,8.33 µM (active),,
c1nc2nc(Nc3ccc(N4CCOCC4)cc3)nc(NC3CCCCC3)c2[nH]1,3.32 µM (active),2.64 µM (active),3.72 µM (active),5.9 µM (active),,11.8 µM (active),4.18 µM (active),-0.117 (inactive),0.016,-0.143,,,,,5.26 µM (active),,
CC(C)[C@H](C(=O)Nc1ccc(C(=O)NO)cc1)c1ccccc1,0.372 µM (active),0.469 µM (active),1.05 µM (active),0.935 µM (active),1.32 µM (active),,0.526 µM (active),,-1.53,-1.69,1.87 µM (active),-1.43,-1.8,-1.54,,,1.38 µM (active)
CCCCN1CCC(CNC(=O)c2c3n(c4ccccc24)CCCO3)CC1,10.5 µM (active),9.35 µM (active),11.8 µM (active),3.32 µM (active),,,,,,,,,,,13.2 µM (active),,
CC[C@@]1(O)C(=O)OCc2c1cc1n(c2=O)Cc2cc3cc(O)ccc3nc2-1,0.418 µM (active),0.0372 µM (active),0.264 µM (active),0.743 µM (active),,3.32 µM (active),0.209 µM (active),,,,,,,,1.18 µM (active),,
COc1cc2c(NC3CCN(C(C)C)CC3)nc(C3CCCCC3)nc2cc1OCCCN1CCCC1,5.9 µM (active),13.2 µM (active),5.26 µM (active),3.32 µM (active),,7.43 µM (active),14.8 µM (active),0.841 (inactive),0.768,0.938,,,,,,,
COc1ccc(C(=O)CC2(O)C(=O)Nc3c(Cl)ccc(Cl)c32)cc1 (centres undefined),2.96 µM (active),4.18 µM (active),4.18 µM (active),,2.64 µM (active),9.35 µM (active),,-0.119 (inactive),-0.455,-0.085,,,,,1.32 µM (active),,
